Here are results for 24 compounds from PubChem BioAssay (Tox21).

Several values for one entry are separate records, joined by “and”; a condition that tells them apart may be missing. Equal values may be shown once. Results filed as inconclusive are left out. A structure can be active in one record and inactive in another. Activity calls are given as the source filed them. Calls come from the whole dose curve; as a rule, active = well fitted curve in the direction sought with a large enough effect in the repeat runs; inconclusive = weak or mixed curves; inactive = no such curve, though single readings can be large; an effect the other way counts as inactive or inconclusive.

Assay [1] is described as follows: A CellTox Green Cytotoxicity Assay to monitor cytotoxicity in HEK293 cells - 32 hour (AID 1224881). Note: nearly all actives have a fitted effect of over 40% in size. Note: potency is the fitted concentration of half-maximal effect. A digest of the protocol:
(§1)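 Homogeneous no-lysis format: HEK293 cell suspension mixed with CellTox Green reagent, seeded, incubated 5 h at 37 C/5% CO2, then dosed by pintool with compound in DMSO.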

The nature of assay [2]: A CellTox Green Cytotoxicity Assay to monitor cytotoxicity in HepG2 cells - 0 hour (AID 1224882). Note: nearly all actives have a fitted effect of over 35% in size. In short, it runs like this: (§2)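 Fluorescent DNA-binding dye, 600 HepG2 cells/well, 5 h preincubation then compound in DMSO; same plates read at 0–40 h, 37 C.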
Assay [3] can be described thus: A CellTox Green Cytotoxicity Assay to monitor cytotoxicity in HepG2 cells - 32 hour (AID 1224883). Note: nearly all actives have a fitted effect of over 50% in size. Note: potency is the fitted concentration of half-maximal effect. A digest of the protocol:
as §2

Assay [4] can be described thus: A CellTox Green Cytotoxicity Assay to monitor cytotoxicity in HEK293 cells - 8 hour (AID 1224884). Note: nearly all actives have a fitted effect of over 35% in size. A digest of the protocol:
as §1

Assay [5] in a line: qHTS RealTime-Glo MT Cell Viability Assay in HepG2 cells - 16 hour (AID 1224885). Note: nearly all actives have a fitted effect of over 50% in size. Note: potency is the fitted concentration of half-maximal effect. A digest of the protocol: (§3)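 qHTS, HepG2, 600 cells/well, RealTime-Glo (NanoLuc + prosubstrate) added with cells; 5 h preincubation; DMSO compound addition; 37 C; luminescence at 0/8/16/24/32/40 h.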
A short description of assay [6]: qHTS RealTime-Glo MT Cell Viability Assay in HEK293 cells - 24 hour (AID 1224886). Note: nearly all actives have a fitted effect of over 50% in size. Note: potency is the fitted concentration of half-maximal effect. In short, it runs like this:
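Assay medium contained NanoLuc luciferase plus cell-permeant prosubstrate, added with HEK293 cells at 600 cells/well. After 5 h at 37 C/5% CO2 compounds were added; plates stayed at 37 C for 40 h with serial luminescence reads.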
(Quantitative high-throughput screening tests each substance at several concentrations.)

Assay [7] is described as follows: A CellTox Green Cytotoxicity Assay to monitor cytotoxicity in HEK293 cells - 16 hour (AID 1224888). Note: nearly all actives have a fitted effect of over 35% in size. A digest of the protocol:
as §1

Assay [8] is described as follows: qHTS RealTime-Glo MT Cell Viability Assay in HepG2 cells - 0 hour (AID 1224889). Note: nearly all actives have a fitted effect of over 50% in size. In short, it runs like this: as §3
Assay [9] is described as follows: A CellTox Green Cytotoxicity Assay to monitor cytotoxicity in HepG2 cells - 8 hour (AID 1224890). Note: nearly all actives have a fitted effect of over 45% in size. Note: potency is the fitted concentration of half-maximal effect. In short, it runs like this:
as §2

Assay [10] in a line: qHTS RealTime-Glo MT Cell Viability Assay in HEK293 cells - 8 hour (AID 1224887). Note: nearly all actives have a fitted effect of over 50% in size. Note: potency is the fitted concentration of half-maximal effect. In short, it runs like this:
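Measured as luminescence from the same continuously cultured HEK293 wells at successive time points (0, 8, 16, 24, 32, 40 h) after compound addition. Reagent present from seeding; dosing at 5 h; incubation 37 C.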

As to `N#CCCN(CCO)CCO`, the Potency entry in assay [1], in assay [2], in assay [3], in [4], in assay [5] and in assay [6] was “inactive” in each case. Besides, the Potency entry in [7], in [8] and in assay [9] was “inactive” in each case.

As for `CC1CC(OC(=O)C(O)c2ccccc2)CC(C)(C)N1C` (stereo not given), the Potency entry in assay [1], in [2], in assay [3], in [4], in [5] and in assay [6] was “inactive” in each case. The Potency result in assay [7], in [8] and in [9] was “inactive” in each case.

`CCC(=O)C1CC(C(C)C)CC=C1C` (stereo not given): the Potency result in assay [1], in assay [2], in assay [3], in assay [4], in assay [5] and in [6] was “inactive” throughout. In addition, the Potency result in [7], in [8] and in [9] was “inactive” throughout.

Consider `CN1CCCC(n2nc(Cc3ccc(Cl)cc3)c3ccccc3c2=O)CC1` (stereo not given), for which the figures for the Potency in assay [1], in assay [3] and in assay [6] were 30.1 µM (active), 23.9 µM (active) and 8.49 µM (active), respectively. The Potency result in [2], in [4], in [5], in [7] and in [8] was “inactive” each time.

Regarding `CC1(C)[C@@H](OC(=O)CCC(=O)O)CC[C@]2(C)[C@H]3C(=O)C=C4[C@@H]5C[C@@](C)(C(=O)O)CC[C@]5(C)CC[C@@]4(C)[C@]3(C)CC[C@@H]12`, the Potency entry in assay [1], in assay [2], in assay [3], in [4], in [5] and in [6] was “inactive” in each case. Also, the Potency result in assay [10], in assay [7] and in assay [9] was “inactive” each time.

In the case of `CC(C)=CCC1C(=O)N(c2ccccc2)N(c2ccccc2)C1=O`, the Potency result in assay [1], in assay [2], in assay [3], in assay [4], in [5] and in [6] was “inactive” throughout. The Potency result in assay [10], in [7] and in assay [9] was “inactive” in each case.

Regarding `O=C(O)CCc1nc(-c2ccccc2)c(-c2ccccc2)o1`, the Potency entry in assay [1], in [2], in assay [3], in [4], in assay [5] and in assay [6] was “inactive” throughout. In addition, the Potency entry in assay [7], in [8] and in assay [9] was “inactive” throughout.

On to `C=CC(C)(CCC=C(C)C)OC(=O)CC(C)C` (stereo not given), for which the Potency result in assay [1], in assay [2], in assay [3], in assay [4], in assay [5] and in assay [6] was “inactive” in each case. In addition, the Potency result in [10], in assay [7] and in assay [9] was “inactive” each time.

As to `O=[N+]([O-])c1ccc(O/N=C/c2cc(Br)c(O)c(Br)c2)c([N+](=O)[O-])c1`, the Potency result in [1], in assay [2], in [3], in assay [4], in assay [5] and in [7] was “inactive” each time. Besides, the Potency result in assay [8] and in assay [9] was “inactive” in each case. In addition, in assay [6], the Potency was 48.7 µM (active).

Regarding `C[C@]12CC[C@@H]3c4ccc(O)cc4CC[C@H]3[C@@H]1CC[C@@H]2OC(=O)CCC1CCCC1`, the Potency is 54.9 µM (active) in assay [1]; 49 µM (active) and 23.9 µM (active) in [3]; 49 µM (active) and inactive in assay [5]; 43.6 µM (active) and inactive in [6]; 49 µM (active) and inactive in [10]; 49 µM (active) in assay [9]. In addition, the Potency result in assay [2], in [4] and in assay [8] was “inactive” each time.

For the compound `O=[N+]([O-])c1ccc(Nc2ccc(Nc3ccccc3)c(S(=O)(=O)O)c2)c([N+](=O)[O-])c1`, the Potency entry in [1], in assay [2], in assay [3], in assay [4], in [5] and in [6] was “inactive” throughout. Moreover, the Potency result in [10], in assay [7] and in assay [9] was “inactive” throughout.

As for `C[C@@H](O)[C@H]1C(=O)N2C(C(=O)O)=C([C@H]3CCCO3)S[C@H]12`, the Potency entry in assay [1], in [2], in assay [3], in [4], in [5] and in [6] was “inactive” throughout. Moreover, the Potency entry in assay [7], in assay [8] and in assay [9] was “inactive” each time.

`O=C(/C=C/c1ccccc1)OCCc1ccccc1`: the Potency result in assay [1], in [2], in [3], in assay [4], in [5] and in assay [6] was “inactive” throughout. In addition, the Potency entry in [7], in assay [8] and in assay [9] was “inactive” in each case.

As to `CCCCCCNC(=O)n1cc(F)c(=O)[nH]c1=O`, the Potency result in assay [1], in [2], in assay [3], in [4], in [5] and in [6] was “inactive” throughout. The Potency result in assay [10], in [7] and in [9] was “inactive” throughout.

In the case of `CCC=CC#N`, the Potency entry in assay [1], in assay [2], in assay [3], in assay [4], in assay [5] and in assay [6] was “inactive” in each case. Moreover, the Potency result in [10], in assay [7] and in assay [9] was “inactive” in each case.

In the case of `Cc1cc(C)cc(N)c1`, the Potency entry in [1], in assay [2], in [3], in assay [4], in assay [5] and in assay [6] was “inactive” throughout. The Potency result in assay [10], in assay [7] and in assay [9] was “inactive” each time.

Take `CC(=O)Oc1ccc([N+](=O)[O-])cc1CCl`: the Potency entry in assay [1], in assay [2], in assay [3], in assay [4], in assay [5] and in assay [7] was “inactive” each time. Further, the Potency entry in assay [8] and in assay [9] was “inactive” throughout. The Potency in [6] is 4.36 µM (active).

`C=C(C)CCCC(C)CCO` (stereo not given): the Potency entry in assay [1], in assay [2], in assay [3], in assay [4], in assay [5] and in assay [6] was “inactive” throughout. Also, the Potency result in [7], in assay [8] and in assay [9] was “inactive” each time.

As for `CCC(OCCCOC)OC(C)=O` (stereo not given), the Potency entry in assay [1], in assay [2], in assay [3], in assay [4], in assay [5] and in assay [6] was “inactive” each time. The Potency entry in [7], in [8] and in [9] was “inactive” each time.

As for `Cc1c(C)c2c(c(C)c1OC(=O)CCC(=O)OCCO)CC[C@@](C)(CCC[C@H](C)CCC[C@H](C)CCCC(C)C)O2`, the Potency entry in [1], in [2], in assay [3], in assay [4], in assay [5] and in assay [6] was “inactive” each time. In addition, the Potency entry in assay [10], in assay [7] and in assay [9] was “inactive” throughout.

Regarding `O=C1NC(=O)c2cc([N+](=O)[O-])ccc21`, the Potency entry in assay [1], in assay [2], in [3], in [4], in [5] and in assay [6] was “inactive” throughout. Besides, the Potency result in assay [7], in assay [8] and in [9] was “inactive” each time.

For the compound `CC[N+](CC)(CCNC(=O)C(=O)NCC[N+](CC)(CC)Cc1ccccc1Cl)Cc1ccccc1Cl`, the Potency result in [1], in [2], in [3], in [4], in assay [5] and in [6] was “inactive” each time. In addition, the Potency entry in assay [7], in assay [8] and in assay [9] was “inactive” each time.

With `CCCC(=O)C(=O)O`, the Potency result in assay [1], in [2], in assay [3], in assay [4], in [5] and in assay [6] was “inactive” throughout. The Potency result in assay [7], in assay [8] and in assay [9] was “inactive” in each case.

Turning to `CN1C(C(=O)Nc2ccccn2)=C(O)c2sccc2S1(=O)=O`, the Potency entry in [1], in assay [2], in [3], in assay [4], in [5] and in assay [6] was “inactive” in each case. Moreover, the Potency entry in [7], in assay [8] and in assay [9] was “inactive” each time.
